{"source": "PubChem BioAssay AID2676", "about": "(National Center for Advancing Translational Sciences (NCATS), 2010)", "note": "The whole screen tested about 370,000 compounds, of which about 1,100 (0.3%) were called active. A call without a number means that no potency is given here. Not shown: some 1% with an inconclusive outcome. Calls come from the whole dose curve; as a rule, active = well fitted activation curve with a large enough effect; inconclusive = small, poorly fitted or top-dose-only effect; inactive = flat fitted curve, though single readings scatter. Only a selection was taken, and actives are over-represented in it overall. Potency is the fitted concentration of half-maximal effect."}
{"molecular_target": "Relaxin receptor 1 (Homo sapiens) (UniProt Q9HBX9)", "sequence (Q9HBX9 whole entry, looked up)": "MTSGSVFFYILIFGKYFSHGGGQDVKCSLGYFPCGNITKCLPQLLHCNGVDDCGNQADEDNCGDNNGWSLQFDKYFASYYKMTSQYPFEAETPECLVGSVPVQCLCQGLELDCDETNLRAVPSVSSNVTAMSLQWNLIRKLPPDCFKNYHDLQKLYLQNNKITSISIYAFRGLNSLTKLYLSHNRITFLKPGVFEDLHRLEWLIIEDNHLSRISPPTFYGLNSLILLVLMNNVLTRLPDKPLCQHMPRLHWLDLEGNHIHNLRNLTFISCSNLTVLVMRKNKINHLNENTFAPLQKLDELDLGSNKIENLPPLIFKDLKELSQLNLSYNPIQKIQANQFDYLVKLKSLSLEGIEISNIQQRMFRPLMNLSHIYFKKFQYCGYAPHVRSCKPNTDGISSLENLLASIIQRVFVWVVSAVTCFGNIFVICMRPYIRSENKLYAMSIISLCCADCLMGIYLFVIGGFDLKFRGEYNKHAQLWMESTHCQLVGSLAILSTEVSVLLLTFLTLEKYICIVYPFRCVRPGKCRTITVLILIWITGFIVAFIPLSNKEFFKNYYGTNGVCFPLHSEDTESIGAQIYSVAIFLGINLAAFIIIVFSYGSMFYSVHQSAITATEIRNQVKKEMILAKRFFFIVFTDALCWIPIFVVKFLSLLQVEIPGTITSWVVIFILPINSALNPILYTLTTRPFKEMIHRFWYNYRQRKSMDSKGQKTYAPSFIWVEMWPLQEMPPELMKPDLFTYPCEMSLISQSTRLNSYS", "test": "qHTS Assay for Agonists of the Relaxin Receptor RXFP1; note: nearly all actives have a fitted effect of over 60% in size", "conditions": "HEK293T-RXFP1 cAMP TR-FRET, 30 min; series mostly up to 57.5 µM", "from_the_text": "NIH Chemical Genomics Center [NCGC] NIH Molecular Libraries Probe Production Centers Network [MLPCN] MLPCN Grant: R03 MH085705-01A1 Assay Submitter (PI): Alexander Agoulnik NCGC Assay Overview: The relaxin hormone is involved in the variety of biological functions in normal tissues and diseases. The role of relaxin is well-established in female reproduction and parturition, mammary gland and endometrial development, maintenance of myometrial quiescence during pregnancy. Relaxin signaling through its G protein-coupled receptor (GPCR) RXFP1 results in ECM remodeling through regulation of collagen deposition, cell invasiveness, proliferation and overall tissue homeostasis. […] Recombinant human relaxin (rhRlx) is currently being tested in clinical trials as a protective agent in congestive heart failure, in treating severe preeclampsia, and as an anti-fibrotic agent in systemic sclerosis. Upon relaxin binding RXFP1 activation leads to the activation of adenylate cyclase (AC) via Gs. cAMP will activate PKA, which phosphorylates many signaling proteins. Thus, detection of cAMP increase is an easy and reliable indication of relaxin receptor activation. To screen for agonists of the relaxin receptor, a HEK293T cell line stably transfected with RXFP1 was used. RXFP1 activation was assayed by changes in cAMP levels as detected with a time-resolved fluorescence energy transfer (TR-FRET) cAMP detection kit.\nNCGC Assay Protocol Summary: This is a cell-based assay for cAMP second messenger response to screen for agonists of the RXFP1 receptor. The assay was conducted in the presence of a PDE4 inhibitor (Ro 20174). The cells were lysed and the cAMP levels were measured with a TR-FRET cAMP kit. Presence of cAMP in the cell lysate disrupts binding between the cryptate-labeled anti-cAMP and d2-labeled cAMP pair, leading to a decrease in the TR-FRET signal. Data were normalized to the controls for basal activity (buffer only) and 100% activity (29 nM porcine relaxin). The EC50 values were determined from concentration-response data modeled with the standard Hill equation 1536-well assay protocol for the HEK293 RXFP1 cAMP assay: (1) Add 3 ul HEK293 RXFP1 cell culture. 2000 cells/well in DMEM/F12, 10% FBS, 1x Pen/Strep (dispensed offline with MultiDrop Combi). (2) Incubate 16-24 hr at 37C, 5% CO2. (3) Add 1 ul 400uM Ro20174 in DPBS, 0.05% BSA, 0.005% Tween 20. (3) Add 23 nl compounds in DMSO solution. Final concentration was 0.5 - 58 uM. (4) Incubate 30 min at 37C, 5% CO2. (5) Add 1 ul cAMP-d2 in lysis buffer (HTRF cAMP HiRange kit, CisBio). (6) Add 1 ul anti-cAMP antibody-cryptate in lysis buffer (HTRF cAMP HiRange kit, CisBio). (7) Incubate 30 min at room temperature. (6) Detect the assay plate in a ViewLux plate reader (PerkinElmer) with Ex=320 nm, Em1=615 nm and Em2=665 nm. Keywords: relaxin, RXFP1, RXFP2, G-protein coupled receptor, cAMP, agonist, high throughput screening, MLSMR, MLSCN, NIH Roadmap, qHTS and NCGC"}
{"smiles": "O=C(CCn1c(=O)c2sccc2n(Cc2ccc(F)cc2)c1=O)NCc1ccc2c(c1)OCO2", "Potency": "inactive"}
{"smiles": "O=C(CSc1ncnc2scc(-c3ccccc3)c12)NCc1ccc2c(c1)OCO2", "Potency": "inactive"}
{"smiles": "CCN(C(=O)c1sc2cc(OC)ccc2c1Cl)c1ccccc1", "Potency": "inactive"}
{"smiles": "CCCCN1C(=O)c2[nH]nc(-c3ccccc3O)c2C1c1cccc(OCc2ccccc2)c1", "note": "(stereo unspecified)", "Potency": "inactive"}
{"smiles": "O=C(Nc1ccc2nc(SCC(=O)N3CCCc4ccccc43)sc2c1)c1ccc(Cl)cc1", "Potency": "inactive"}
{"smiles": "Cc1ccc(-c2nn(CCC(=O)Nc3ccc(OC(F)(F)F)cc3)c(=O)c3ccccc23)cc1", "Potency": "inactive"}
{"smiles": "COc1ccc(-n2c(SCC(N)=O)nc3c(oc4ccccc43)c2=O)cc1", "Potency": "inactive"}
{"smiles": "COc1ccc(C(=O)COC(=O)Cn2cnc3c2c(=O)n(C)c(=O)n3C)c(OC)c1", "Potency": "15.8 µM (active)"}
{"smiles": "CCOc1ccccc1NC(=O)Cn1c(=O)n(Cc2ccccc2)c(=O)c2c(C)c(C(=O)N(C)C)sc21", "Potency": "inactive"}
{"smiles": "O=C(c1ccc(C(F)(F)F)cc1)N1CCC(c2nc(-c3ccc(S(=O)(=O)N4CCCC4)cc3)no2)CC1", "Potency": "inactive"}
{"smiles": "CC(C)(C)c1ccc(C(=O)NCC(c2ccco2)S(=O)(=O)c2ccc(F)cc2)cc1", "note": "(stereo unspecified)", "Potency": "inactive"}
{"smiles": "O=C(CSCc1cnn(-c2ccccc2)c1-n1cccc1)NCc1ccc(Cl)cc1", "Potency": "inactive"}
{"smiles": "CCCN1C(=O)C(O)(CC(=O)c2ccc(CC)cc2)c2cc(Br)ccc21", "note": "(stereo unspecified)", "Potency": "inactive"}
{"smiles": "CC(C)(C)OC(=O)N1CCC(c2c(C(=O)N3CCN(c4cccc(Cl)c4)CC3)cnn2-c2cccc(Cl)c2)CC1", "Potency": "inactive"}
{"smiles": "O=C(NCCc1ccccc1)c1cnc2sc(N3CCCC3)nn2c1=O", "Potency": "inactive"}
{"smiles": "Cn1nnnc1SCCNCc1ccc(Cl)c(Cl)c1", "Potency": "inactive"}
{"smiles": "CCOC(=O)c1ccc(CSc2nnc3cc(C)c4ccccc4n23)cc1", "Potency": "inactive"}
{"smiles": "COc1ccc(-c2cn3c(n2)sc2cc(C(=O)Nc4ccc(F)cc4)ccc23)cc1", "Potency": "inactive"}
{"smiles": "Cc1cccc2nc(CSc3nc4[nH]ncc4c(=O)n3-c3cccc(Cl)c3)cc(=O)n12", "Potency": "inactive"}
{"smiles": "CCCCN1CC(c2nc3ccccc3n2CCCCOc2ccc(C)cc2C)CC1=O", "note": "(stereo unspecified)", "Potency": "inactive"}
{"smiles": "CCCn1c(NCc2ccccc2F)nc2ccccc21", "Potency": "inactive"}
{"smiles": "CCCCNC(=O)CSc1nc2cc3c(cc2c(=O)n1CCCCCC(=O)NCc1ccc2c(c1)OCO2)OCO3", "Potency": "inactive"}
{"smiles": "CCOC(=O)c1ccc(N2C(=O)c3[nH]nc(-c4ccccc4)c3C2c2ccc(C(C)C)cc2)cc1", "note": "(stereo unspecified)", "Potency": "inactive"}
{"smiles": "O=C(Oc1ccccc1)Oc1ccc2c(c1)oc(=O)c1ccccc12", "Potency": "7.94 µM (active)"}
{"smiles": "Cn1c(=O)c2c(ncn2CC(=O)N2CCN(c3ccccc3)CC2)n(C)c1=O", "Potency": "inactive"}
{"smiles": "COc1cccc(CNC(=O)Cn2ncn3c(cc4ccccc43)c2=O)c1", "Potency": "inactive"}
{"smiles": "CCCCOc1ccc(CNC(=O)c2ccc3c(c2)N(C)C(=O)C2CCCCN32)cc1", "note": "(stereo unspecified)", "Potency": "inactive"}
{"smiles": "COc1ccccc1-c1nnc(SCC(N)=O)o1", "Potency": "inactive"}
{"smiles": "COc1cccc(CNC(=O)Cn2c(=O)c3cccn3c3ccc(F)cc32)c1OC", "Potency": "inactive"}
{"smiles": "O=C(Nc1ccc(Br)cc1)c1ccc(Br)c(S(=O)(=O)NCc2ccccc2)c1", "Potency": "inactive"}
{"smiles": "COc1ccc(-c2nc3c(c(SCC(=O)Nc4ccc(C(=O)O)cc4)n2)Cc2ccccc2O3)cc1", "Potency": "inactive"}
{"smiles": "CCCC(=O)Nc1ncnc2c1ncn2[C@@H]1O[C@@H]2OP(=O)(O)OC[C@H]2[C@H]1OC(=O)CCC", "Potency": "0.631 µM (active)"}
{"smiles": "COc1cccc(C2C(C(=O)Nc3ccc(C)cc3C)=C(C)Nc3c(C(=O)Nc4ccccc4)cnn32)c1", "note": "(stereo unspecified)", "Potency": "inactive"}
{"smiles": "CC1=C(C(=O)N2CCN(c3cccc(C(F)(F)F)c3)CC2)C2(CCCCC2)OC1=O", "Potency": "inactive"}
{"smiles": "Cc1c(-c2nsc(NC(=O)c3cccc(Cl)c3)n2)nnn1-c1ccccc1C(F)(F)F", "Potency": "inactive"}
{"smiles": "CCOc1cccc2sc(N3CCN(C(=O)C4CC4)CC3)nc12", "Potency": "inactive"}
{"smiles": "Cc1ccc2nc3c(cc(C(=O)NC4CCCCC4)c(=N)n3C(C)C)c(=O)n2c1", "Potency": "inactive"}
{"smiles": "COc1ccc(N2CCN(C3=NS(=O)(=O)C(c4cccc(Br)c4)=C3C)CC2)cc1", "Potency": "inactive"}
{"smiles": "O=C(c1ccc2c(c1)N(Cc1ccccc1)C(=O)c1ccccc1S2(=O)=O)N1CCC(Cc2ccccc2)CC1", "Potency": "inactive"}
{"smiles": "COc1ccc(Cc2nc3ccc(C(=O)NCc4ccc(OC)cc4OC)cc3o2)cc1", "Potency": "inactive"}
{"smiles": "COc1ccc(S(=O)(=O)Nc2cc3c(C(=O)OC(C)C)c(C)oc3c3ccccc23)cc1", "Potency": "inactive"}
{"smiles": "Cc1nn(Cc2ccc(F)cc2)c(C)c1NC(=O)c1cc(CC(C)C)on1", "Potency": "inactive"}
{"smiles": "Cc1ccccc1NC(=O)c1cc2c([nH]c1=O)CC(C)(C)CC2=O", "Potency": "inactive"}
{"smiles": "COc1ccc(Br)cc1CNC(=O)c1cc(=O)[nH]c2ccc(S(=O)(=O)N3CCCC3)cc12", "Potency": "inactive"}
{"smiles": "O=c1c2sccc2nc(SCc2cc(=O)n3ccccc3n2)n1-c1ccc(Br)cc1", "Potency": "inactive"}
{"smiles": "Cc1ccccc1NC(=O)Cn1c(=O)n(CCCCC(=O)NCc2ccccc2Cl)c(=O)c2ccccc21", "Potency": "inactive"}
{"smiles": "CC1=C(c2ccc(F)cc2)S(=O)(=O)N=C1N1CCC(C(=O)NCCc2ccccc2C)CC1", "Potency": "inactive"}
{"smiles": "Cc1cc(NS(=O)(=O)c2ccc(NC(=O)c3ccccc3C)cc2)nc(C)n1", "Potency": "inactive"}
{"smiles": "CCCSc1ncc(Cl)c(C(=O)Nc2c(C(=O)Nc3ccccc3)oc3ccccc23)n1", "Potency": "inactive"}
{"smiles": "CC(C)CCSc1ncnc2c1oc1nc3c(cc12)COC(C)(C)C3", "Potency": "inactive"}
{"smiles": "COc1cccc(-n2c(=O)c3c(C)c(C(=O)N(C)C)sc3n(Cc3cccc(C)c3)c2=O)c1", "Potency": "inactive"}
{"smiles": "COc1ccc(C(=O)COC(=O)c2nn(C)c(=O)c3ccccc23)c(OC)c1", "Potency": "inactive"}
{"smiles": "Fc1ccc(-c2nn(-c3ccccc3Cl)c3c2cnc2ccccc23)cc1", "Potency": "inactive"}
{"smiles": "CCC(C)c1ccc2oc(-c3ccc(NC(=O)c4cc5ccccc5o4)cc3)nc2c1", "note": "(stereo unspecified)", "Potency": "inactive"}
{"smiles": "COc1ccc2c(c1)CCc1c(C(=O)Nc3cc(C)ccc3O)noc1-2", "Potency": "inactive"}
{"smiles": "O=C(Cn1nc(Cc2cccnc2)c2ccccc2c1=O)N1CCN(c2ccccc2F)CC1", "Potency": "inactive"}
{"smiles": "CCC(Sc1nc2n[nH]c(C)c2c(=N)n1-c1ccccc1Cl)C(=O)N(CC)CC", "note": "(stereo unspecified)", "Potency": "inactive"}
{"smiles": "Cc1cccc(NC(c2cccc(F)c2)c2ccc3ccc(C)nc3c2O)n1", "note": "(stereo unspecified)", "Potency": "inactive"}
{"smiles": "COc1ccc(Cn2ccnc2SCC(=O)Nc2ccc3c(c2)OCO3)cc1", "Potency": "inactive"}
{"smiles": "COC(=O)c1ccccc1NC(=O)C(Cc1ccccc1)N1Cc2ccccc2C1=O", "note": "(stereo unspecified)", "Potency": "inactive"}
{"smiles": "O=c1cc(-c2ccccc2)n2c(SCc3ccccc3)nnc2[nH]1", "Potency": "inactive"}
